High-throughput results from PubChem.
The sample as a whole holds a higher share of hits than the screen did.
Tg IFNy HTS: inhibitors of Toxoplasma gondii growth with IFN-gamma; activity change, negative = inhibition, % (concentration not given with the values); 69,000 tested, 3.8% active; Toxoplasma gondii growth in IFN-gamma-treated host cells; active compounds read low; in the data active means activity change below about -70%, passing the limit was not always enough;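 further: host cells are HeLa cells infected with Toxoplasma gondii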
Large screens that a line does not name were inactive; ! = not confirmed by another sample.

CCOC(=O)c1[nH]ncc1CN1CCCN(c2cccc(OC)c2)CC1	none
CO[C@H]1CN(C)C(=O)c2cc(NC(=O)c3nc4ccccc4s3)ccc2OC[C@@H](C)NC[C@@H]1C	none
O=C(O)c1ccccc1NCCc1ccccc1	none
Nc1nc(N)c2c(OCc3ccc(C(F)(F)F)cc3)cccc2n1	Tg IFNy HTS -74
Cc1nn(CCO)cc1CN1CCC1c1ccc(F)cc1 (stereo unspecified)	none
CCCN1C(=O)CCc2cc(NC(C)=O)ccc21	none
CC1Cc2cc(CN(C)C(=O)Cn3c(=O)oc4ccc(Cl)cc43)ccc2O1 (stereo unspecified)	Tg IFNy HTS -92
CCC(CC)C(=O)N1CCCc2c(cnn2-c2ccc(OC)cc2)C1	Tg IFNy HTS -97.4
O=C(c1ccc(F)cc1F)N1CCC(c2nc3ccc(-c4cccnc4)cn3n2)CC1	none
CCCCOc1ccc(CNC(=O)c2ccc(-c3nc(CN4CCc5ccccc54)c(C)o3)cc2)cc1	Tg IFNy HTS -94
O=C(c1cc2ccccc2[nH]1)N1CCc2nc(-c3ccc(Cl)cc3)ncc2C1	none
CCCCCCSc1nsc(NC(C)=O)n1	none
O=S(=O)(Cc1noc(-c2cc(Cl)cc(Cl)c2)n1)c1ccc(Cl)cc1	Tg IFNy HTS -87
O=S(=O)(Nc1ccc(Oc2ncnc3cc(Cl)ccc23)nc1)c1cccs1	none
CCCCNc1c(C(=O)OC)c(=O)[nH]c2c(Cl)cccc12	none
CCOc1ccc(NC(=O)N2CCC3(CC2)c2cccn2-c2ccc(C)cc2N3CC)cc1	none
COc1cccc(C(=O)Nc2ccc3c(c2)C(=O)N(C)[C@H]2CC[C@@H](CC(=O)NCc4ccc(F)cc4)O[C@@H]2CO3)c1	none
CS(=O)(=O)NCc1c(Cl)cccc1Sc1ccc(Cl)cc1	none
COc1ccccc1NC(=O)c1nnn(Cc2nc(-c3ccccc3)oc2C)c1C	none
CC(C)CCN1C2(CCN(C(=O)Cc3cccnc3)C2)c2ccccc2S1(=O)=O (stereo unspecified)	none
CCN1c2ccc(F)cc2C(=O)NC12CCN(C(=O)Cc1ccccc1C)CC2	none
COCC(=O)N1CCO[C@H]2[C@H]1CC[C@H]2OCC1CCOCC1	none
COc1cccc(OCC2CCCN(CC(=O)Nc3ccn(C)n3)C2)c1 (stereo unspecified)	none
CCOC(=O)c1cc(C)nc2c1c(=O)n(Cc1nc(-c3ccc(C)cc3)oc1C)c(=O)n2C	none
COc1ccccc1CNc1nc(-c2nnc(-c3ccc(C)cc3)o2)nc2ccccc12	none
COc1cc(/C=C/c2ccc(OC)cc2OC)cc(OC)c1	Tg IFNy HTS -76!
CC(=O)c1ccccc1-c1ccccc1C(=O)NC(C)C	none
Cc1ccc(C2(O)CCN(c3ncccn3)CC2)nc1	none
Nc1cccc(C(=O)N(CCN2CCOCC2)Cc2ccco2)c1	none
C1=C(c2ccccc2)CC(c2ccccc2)=NN=C1c1ccccc1	Tg IFNy HTS -87.1
COc1ncccc1C(=O)N1CCc2nnc(CCc3ccccc3)n2CC1	none
Cc1ccc(S(=O)(=O)Nc2cnc3ccccc3c2)cc1	none
Cc1sc2nc(CCN)nc(NCC(C)Oc3cccnc3)c2c1C (stereo unspecified)	none
CCCSc1nnc2c(n1)OC(C)=Nc1ccccc1-2	none
CN1CCN(CCn2cnc(-c3ccccc3)c2-c2cnc[nH]2)CC1	none
Cc1nc2c(c(=O)[nH]1)CCN(S(=O)(=O)c1cc(Cl)ccc1Cl)C2	none
CCN1c2cc(Cl)ccc2C(=O)NC12CCN(C(=O)Nc1ccc(OC)cc1)CC2	none
COc1ccc(C(=O)N2CCN(c3ncnc4cc(C(C)(C)C)sc34)CC2)cc1OC	Tg IFNy HTS -85
CCN(Cc1ccccc1)C(=O)c1nc2c(n1C(C)C)CCN(C(C)C)C2	none
CCOc1ccc(-c2nc(Cn3ccn4nc(-c5cccs5)cc4c3=O)c(C)o2)cc1	none
CCc1ccccc1NC(=O)c1cccc(NC(=O)COC(C)C)c1	none
COc1cc(C(F)(F)F)cc(C(F)(F)F)c1C(=O)Oc1ccc(Cl)cc1	Tg IFNy HTS -96
COc1ccc(S(=O)(=O)N(C)C[C@@H]2OCCCC[C@H](C)Oc3ccc(NC(=O)Cc4ccccc4)cc3C(=O)N([C@H](C)CO)C[C@H]2C)cc1	none
COc1ccc(CNC(=O)c2nnn(Cc3nc(-c4ccc(C)cc4)oc3C)c2C)cc1OC	Tg IFNy HTS -87
O=C(O)c1ccccc1C(=O)n1ccnc1-c1ccccc1	none
CCOc1cc(C(=O)Nc2ccc3c(c2)CCC(=O)N3)cc(OCC)c1OCC	none
CCc1cc(-c2cccnc2OC)ccc1NC(C)=O	none
Cc1nn(CC(=O)NCc2ccc(F)cc2)c(=O)c2nc(-c3ccccc3)sc12	none
Cc1oc(-c2ccc(Cl)cc2)nc1CSc1nc2c(=O)[nH]cnc2n1-c1ccccc1	none
CC(C)NC(=O)C[C@H]1OC[C@@H]2CN(S(C)(=O)=O)CC[C@H]21	none
CCOc1ccc2nc(SCc3ccccc3)c(C#N)cc2c1	Tg IFNy HTS -103
Cc1ccsc1C(CNC(=O)c1cc(=O)c2ccccc2[nH]1)N(C)C (stereo unspecified)	none
CN1C(=O)CCc2cc(NS(=O)(=O)c3ccc(Br)s3)ccc21	Tg IFNy HTS -97
CCOC(=O)c1cc(C)nc2c1c(=O)n(Cc1nc(-c3ccc(OC)cc3)oc1C)c(=O)n2C	none
O=C1CCc2cc(S(=O)(=O)N3CCCc4ccccc43)cc3c2N1CCC3	none
Cn1cc(CN2C[C@@H](c3ccccc3)[C@@]3(CCNC3=O)C2)cn1	none
CN1CCCC1CCNC(=O)CC(=O)Nc1ccc(F)c(Cl)c1 (stereo unspecified)	none
O=S(=O)(Nc1ccccc1N1CCOCC1)c1cccc2nonc12	none
O=C(C[C@@H]1CC[C@H]2[C@@H](COC[C@H](O)CN2C(=O)Nc2ccc(Cl)cc2)O1)NCC1CCCCC1	none
O=C(Nc1ccc(-c2nc(-c3ccccc3)co2)cc1)Nc1cccc(Cl)c1	none
CCOC(=O)N1CCC(n2cc(-c3c(C)nn(C)c3Cl)nn2)CC1	none
CN(C)c1ncnc2c1CCN(C(=O)c1cc3c(Cl)cccc3[nH]1)C2	none
Cn1c(Nc2ccc(C(F)(F)F)cc2)nc2cc(Oc3ccnc(-c4ncc(C(F)(F)F)[nH]4)c3)ccc21	Tg IFNy HTS -73
CCOc1ccc(-c2nc3c(s2)CN(C(=O)Nc2ccc(C)cc2C)CC3)cc1	none
COc1ccc(S(=O)(=O)Nc2ccc3c(c2)C(=O)N([C@@H](C)CO)C[C@@H](C)[C@H](CN(C)S(=O)(=O)c2ccc(Cl)cc2)OCCCC[C@@H](C)O3)cc1	none
CC[C@]1(O)CC2CN(CCc3c([nH]c4ccccc34)[C@@](C(=O)OC)(c3cc4c(cc3OC)N(C)[C@H]3[C@@](O)(C(=O)OC)[C@H](OC(C)=O)[C@]5(CC)C=CCN6CC[C@]43[C@@H]65)C2)C1 (stereo partly specified)	Tg IFNy HTS -82
Cc1cc(C)n(CC(=O)N(Cc2ccccc2)Cc2nc(C)ncc2-c2ccccn2)n1	none
CCN(C)S(=O)(=O)c1csc(C(=O)Nc2ccc(C)cc2)c1	none
COc1ccc(S(=O)(=O)Nc2ccc3c(c2)C(=O)N([C@@H](C)CO)C[C@@H](C)[C@H](CN(C)S(=O)(=O)c2ccc(Cl)cc2)OCCCC[C@H](C)O3)cc1	Tg IFNy HTS -102.2
Fc1cccnc1CN1CCN(C(c2ccccc2)c2ccccc2)CC1	none
Cc1nc(N)nc(C)c1CCC(=O)Nc1ccc2c(c1)CN(Cc1ccccc1)C2	none
CCn1c(CN2C[C@@H]3CC[C@@](O)(c4cnc(OC)nc4OC)[C@@H]3C2)nc2ccccc21	Tg IFNy HTS -85
Cc1cc(N2CCCN(Cc3cnc(-c4ccco4)nc3)CC2)ccn1	none
Cc1cn(CCC(=O)Nc2ccc(N3CCCCC3)cc2)c2ccccc12	none
Oc1c(Cl)cc(Cl)cc1C1Nc2cc(Cl)c(C(F)(F)F)cc2N1 (stereo unspecified)	Tg IFNy HTS -88
Cc1ccc(C(C)NC(=O)Cn2ncc3c(N4CCCCCC4)ncnc32)cc1C (stereo unspecified)	none
